Reference: the supplement of paper PMC6555819

Columns and labels:
Assay in all cases: PBM binding z-score (relative to random genomic background probes); higher = stronger binding; sequences stand for … in GC…GCGATTGACAGCGTAGAATGAAGG
[1] = test system: FXR:RXRa (NR concentration 270 nM, RXRa partner concentration 90 nM)
Method in brief: (§1)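 Custom Agilent 4×180K protein-binding microarrays carried double-stranded probes, each with a 34-nt variable region. These regions held direct-repeat seeds, single-nucleotide variants, half-site ablations and random human genomic background sequences. Ligand-free nuclear receptor dimers were incubated on the arrays for 1 h, antibodies against each partner (one per run) detected binding, and scanned fluorescence was regression-normalized. Binding z-scores take the random background probes as reference.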

[2] = test system: LXRa:RXRa (NR concentration 270 nM, RXRa partner concentration 90 nM)
Method in brief: as §1

[3] = test system: LXRa homodimer (NR concentration 270 nM)
Method in brief: as §1

[4] = test system: LXRb:RXRa (NR concentration 270 nM, RXRa partner concentration 90 nM)
Method in brief: as §1

[5] = test system: LXRb homodimer (NR concentration 270 nM)
Method in brief: as §1

[6] = test system: PPARa:RXRa (NR concentration 270 nM, RXRa partner concentration 90 nM)
Method in brief: as §1

[7] = test system: PPARg:RXRa (NR concentration 180 nM, RXRa partner concentration 90 nM)
Method in brief: as §1

[8] = test system: PPARg:RXRa 270nM:90nM, anti-RXR (NR concentration 270 nM, RXRa partner concentration 90 nM)
Method in brief: as §1

[9] = test system: PPARg:RXRa 30nM:10nM, anti-RXR (NR concentration 30 nM, RXRa partner concentration 10 nM)
Method in brief: as §1

[10] = test system: PPARg:RXRa 90nM:30nM, anti-RXR (NR concentration 90 nM, RXRa partner concentration 30 nM)
Method in brief: as §1

[11] = test system: PPARg:RXRa DBDmut IVT, anti-RXR (DBD mutation: RXRa K156A/R161A, NR concentration 270 nM, RXRa partner concentration 90 nM)
Method in brief: as §1

[12] = test system: PPARg:RXRa IVT, anti-PPARg (NR concentration 270 nM, RXRa partner concentration 90 nM)
Method in brief: as §1

[13] = test system: PPARg DBDmut:RXRa IVT, anti-PPARg (DBD mutation: PPARg1 K132A/R137A, NR concentration 270 nM, RXRa partner concentration 90 nM)
Method in brief: as §1

[14] = test system: PPARg DBDmut IVT, anti-PPARg (DBD mutation: PPARg1 K132A/R137A, NR concentration 270 nM)
Method in brief: as §1

[15] = test system: PPARg homodimer (NR concentration 180 nM)
Method in brief: as §1

[16] = test system: PXR:RXRa (NR concentration 270 nM, RXRa partner concentration 90 nM)
Method in brief: as §1

[17] = test system: PXR homodimer (NR concentration 270 nM)
Method in brief: as §1

[18] = test system: RARa:RXR (NR concentration 270 nM, RXRa partner concentration 90 nM)
Method in brief: as §1

[19] = test system: RARa homodimer (NR concentration 270 nM)
Method in brief: as §1

[20] = test system: RARb:RXRa (NR concentration 270 nM, RXRa partner concentration 90 nM)
Method in brief: as §1

ATATGTAGGTTATCGGCTCATTCAGTTTGCGCAT
PBM binding z-score [1]: 0.488 | PBM binding z-score [2]: 0.867 | PBM binding z-score [3]: 0.283 | PBM binding z-score [4]: 0.755 | PBM binding z-score [5]: 1.03 | PBM binding z-score [6]: 2.6 | PBM binding z-score [7]: 4.14 | PBM binding z-score [8]: 3.87 | PBM binding z-score [9]: 1.47 | PBM binding z-score [10]: 3.4 | PBM binding z-score [11]: 6.92 | PBM binding z-score [12]: 6.58 | PBM binding z-score [13]: 2.28 | PBM binding z-score [14]: 1.66 | PBM binding z-score [15]: 1.39 | PBM binding z-score [16]: 0.282 | PBM binding z-score [17]: 0.405 | PBM binding z-score [18]: 0.31 | PBM binding z-score [19]: 1.01 | PBM binding z-score [20]: 0.662

TAGCCTAGGTCATTGGGCGAGTATAGTACGCATC
PBM binding z-score [1]: 4.55 | PBM binding z-score [2]: 3.24 | PBM binding z-score [3]: 0.459 | PBM binding z-score [4]: 2.06 | PBM binding z-score [5]: 0.053 | PBM binding z-score [6]: 3.51 | PBM binding z-score [7]: 2.65 | PBM binding z-score [8]: 2.83 | PBM binding z-score [9]: 0.405 | PBM binding z-score [10]: 1.8 | PBM binding z-score [11]: 1.88 | PBM binding z-score [12]: 3.05 | PBM binding z-score [13]: 0.311 | PBM binding z-score [14]: -0.0966 | PBM binding z-score [15]: 1.15 | PBM binding z-score [16]: 1.59 | PBM binding z-score [17]: -0.283 | PBM binding z-score [18]: 2.09 | PBM binding z-score [19]: -0.259 | PBM binding z-score [20]: 3.69

ACAGACAGGTGAGTGAAGGTAACTCAGCTGGACG
PBM binding z-score [1]: 0.377 | PBM binding z-score [2]: 0.0321 | PBM binding z-score [3]: -0.247 | PBM binding z-score [4]: -0.255 | PBM binding z-score [5]: -0.625 | PBM binding z-score [6]: 0.294 | PBM binding z-score [7]: 0.762 | PBM binding z-score [8]: 0.0476 | PBM binding z-score [9]: -0.138 | PBM binding z-score [10]: -0.304 | PBM binding z-score [11]: 0.432 | PBM binding z-score [12]: 0.804 | PBM binding z-score [13]: 0.0951 | PBM binding z-score [14]: 0.079 | PBM binding z-score [15]: -0.0829 | PBM binding z-score [16]: -0.379 | PBM binding z-score [17]: -0.472 | PBM binding z-score [18]: 0.0819 | PBM binding z-score [19]: -0.173 | PBM binding z-score [20]: 0.67

CCTCGTAGGACAACAGGAGGTCAGAGCTGCCAGA
PBM binding z-score [1]: 0.951 | PBM binding z-score [2]: 2.16 | PBM binding z-score [3]: 1.91 | PBM binding z-score [4]: 1.57 | PBM binding z-score [5]: -0.267 | PBM binding z-score [6]: 1.99 | PBM binding z-score [7]: 0.534 | PBM binding z-score [8]: 0.644 | PBM binding z-score [9]: -0.534 | PBM binding z-score [10]: 0.258 | PBM binding z-score [11]: 0.397 | PBM binding z-score [12]: 0.633 | PBM binding z-score [13]: -0.938 | PBM binding z-score [14]: -1.38 | PBM binding z-score [15]: 1.75 | PBM binding z-score [16]: 2.08 | PBM binding z-score [17]: 0.26 | PBM binding z-score [18]: 2.37 | PBM binding z-score [19]: 0.699 | PBM binding z-score [20]: 2.56

CCGACTGGGGCAAAGGTTACCGTACTCAGTACGA
PBM binding z-score [1]: 1.69 | PBM binding z-score [2]: 1.59 | PBM binding z-score [3]: -0.472 | PBM binding z-score [4]: 1.95 | PBM binding z-score [5]: -1.15 | PBM binding z-score [6]: 5.78 | PBM binding z-score [7]: 10.6 | PBM binding z-score [8]: 9.35 | PBM binding z-score [9]: 9.56 | PBM binding z-score [10]: 9.91 | PBM binding z-score [11]: 4.82 | PBM binding z-score [12]: 5.85 | PBM binding z-score [13]: 0.024 | PBM binding z-score [14]: -0.75 | PBM binding z-score [15]: 1.93 | PBM binding z-score [16]: 2.04 | PBM binding z-score [17]: -0.837 | PBM binding z-score [18]: 3.75 | PBM binding z-score [19]: -0.437 | PBM binding z-score [20]: 2.39

TGTCTAAGTTCAAAGGTAACGTAAGTATCCACAC
PBM binding z-score [1]: 4.9 | PBM binding z-score [2]: 5.21 | PBM binding z-score [3]: 1.95 | PBM binding z-score [4]: 3.38 | PBM binding z-score [5]: 1.12 | PBM binding z-score [6]: 4.85 | PBM binding z-score [7]: 4.52 | PBM binding z-score [8]: 5.15 | PBM binding z-score [9]: 2.77 | PBM binding z-score [10]: 4.68 | PBM binding z-score [11]: -0.293 | PBM binding z-score [12]: 1.97 | PBM binding z-score [13]: 0.709 | PBM binding z-score [14]: 1.14 | PBM binding z-score [15]: 1.56 | PBM binding z-score [16]: 5.3 | PBM binding z-score [17]: 3.65 | PBM binding z-score [18]: 4.93 | PBM binding z-score [19]: 0.919 | PBM binding z-score [20]: 3.93

CGAACTATGTCATTGACAGGACAGTGAATAGTAA
PBM binding z-score [1]: -0.339 | PBM binding z-score [2]: -0.306 | PBM binding z-score [3]: -0.302 | PBM binding z-score [4]: 0.00263 | PBM binding z-score [5]: -0.414 | PBM binding z-score [6]: 0.765 | PBM binding z-score [7]: 0.677 | PBM binding z-score [8]: 0.347 | PBM binding z-score [9]: 0.272 | PBM binding z-score [10]: 0.497 | PBM binding z-score [11]: 3.29 | PBM binding z-score [12]: 2.17 | PBM binding z-score [13]: 0.536 | PBM binding z-score [14]: 1.15 | PBM binding z-score [15]: 0.302 | PBM binding z-score [16]: 0.0899 | PBM binding z-score [17]: 0.452 | PBM binding z-score [18]: 0.317 | PBM binding z-score [19]: 0.439 | PBM binding z-score [20]: 0.614
